Many of the other results were omitted from the sample, so the strongest signals are more common in it than they were.
Legend:
Assay in all cases: glycan array binding signal (z-score within array); higher = stronger binding
Settings in all cases: glycan notation: IUPAC condensed, linker removed
[1] = target: Gal(b1-4)GlcNAc(b1-3)Gal(b1-4)GlcNAc
How it was run: (§1)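 The Consortium for Functional Glycomics database supplied 3228 glycan arrays, of which those lacking an available protein sequence were dropped. The binding signal, a within-array Z-score, was averaged across arrays of the same protein sequence and across linkers. Negative scores can be read as non-binding.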

[2] = target: Gal(b1-4)GlcNAc(b1-6)GalNAc
How it was run: as §1

Gal3S6S(b1-4)GlcNAc6S = target: Gal3S6S(b1-4)GlcNAc6S
How it was run: as §1

GalNAc(a1-3)GalNAc = target: GalNAc(a1-3)GalNAc
How it was run: as §1

[3] = target: GalNAc(a1-3)GalNAc(b1-3)Gal(a1-4)Gal(b1-4)GlcNAc
How it was run: as §1

GalNAc(b1-3)Gal = target: GalNAc(b1-3)Gal
How it was run: as §1

[4] = target: GalNAc(b1-3)Gal(a1-6)Gal(b1-4)Glc
How it was run: as §1

[5] = target: GalNAc(b1-4)GlcNAc(b1-2)Man
How it was run: as §1

GalNAc(b1-4)GlcNAc6S = target: GalNAc(b1-4)GlcNAc6S
How it was run: as §1

GlcNAc(b1-4)GlcNAc = target: GlcNAc(b1-4)GlcNAc
How it was run: as §1

[6] = target: GlcNAc(b1-4)GlcNAc(b1-4)GlcNAc
How it was run: as §1

GlcNAc(b1-6)GalNAc = target: GlcNAc(b1-6)GalNAc
How it was run: as §1

Kdn(a2-6)Gal(b1-4)GlcNAc = target: Kdn(a2-6)Gal(b1-4)GlcNAc
How it was run: as §1

[7] = target: Neu5Ac(a2-3)Gal(b1-3)GalNAc
How it was run: as §1

[8] = target: Neu5Ac(a2-3)Gal(b1-3)GlcNAc(b1-4)Gal(b1-4)Glc
How it was run: as §1

[9] = target: Neu5Ac(a2-3)Gal(b1-4)GlcNAc(b1-3)Gal(b1-4)GlcNAc
How it was run: as §1

[10] = target: Neu5Ac(a2-3)Gal(b1-4)GlcNAc(b1-3)[Neu5Ac(a2-3)Gal(b1-4)GlcNAc(b1-6)]GalNAc
How it was run: as §1

[11] = target: Neu5Ac(a2-3)Gal(b1-4)GlcNAc6S
How it was run: as §1

[12] = target: Neu5Ac(a2-8)Neu5Ac(a2-3)Gal(b1-3)GalNAc(b1-4)[Neu5Ac(a2-8)Neu5Ac(a2-3)]Gal(b1-4)Glc
How it was run: as §1

[13] = target: Neu5Ac(a2-8)Neu5Ac(a2-3)Gal(b1-4)GlcNAc
How it was run: as §1

[14] = target: Neu5Ac(a2-8)Neu5Ac(a2-8)Neu5Ac(a2-8)Neu5Ac(a2-3)[GalNAc(b1-4)]Gal(b1-4)Glc
How it was run: as §1

[15] = target: Neu5Gc(a2-8)Neu5Ac(a2-3)Gal(b1-4)GlcNAc
How it was run: as §1

[16] = target: Neu5Gc(a2-8)Neu5Gc(a2-6)Gal(b1-4)GlcNAc
How it was run: as §1

B1: MGL (Homo sapiens), Q8IUN9 (protein)
chain: MTRTYENFQYLENKVKVQGFKNGPLPLQSLLQRLCSGPCHLLLSLGLGLLLLVIICVVGFQNSKFQRDLVTLRTDFSNFTSNTVAEIQALTSQGSSLEETIASLKAEVEGFKQERQAGVSELQEHTTQKAHLGHCPHCPSVCVPVHSEMLLRVQQLVQDLKKLTCQVATLNNNASTEGTCCPVNWVEHQDSCYWFSHSGMSWAEAEKYCQLKNAHLVVINSREEQNFVQKYLGSAYTWMGLSDPEGAWKWVDGTDYATGFQNWKPGQPDDWQGHGLGGGEDCAHFHPDGRWNDDVCQRPYHWVCEAGLGQTSQESH
- glycan array binding signal (z-score) [1]: -0.242
- glycan array binding signal (z-score) [2]: 4.14
- glycan array binding signal (z-score) (Gal3S6S(b1-4)GlcNAc6S): -0.242
- glycan array binding signal (z-score) (GalNAc(a1-3)GalNAc): 0.346
- glycan array binding signal (z-score) [3]: 0.634
- glycan array binding signal (z-score) (GalNAc(b1-3)Gal): 3.3
- glycan array binding signal (z-score) [4]: 3.77
- glycan array binding signal (z-score) [5]: 3.9
- glycan array binding signal (z-score) (GalNAc(b1-4)GlcNAc6S): 4.05
- glycan array binding signal (z-score) (GlcNAc(b1-4)GlcNAc): -0.243
- glycan array binding signal (z-score) [6]: -0.253
- glycan array binding signal (z-score) (GlcNAc(b1-6)GalNAc): 4.7
- glycan array binding signal (z-score) (Kdn(a2-6)Gal(b1-4)GlcNAc): -0.245
- glycan array binding signal (z-score) [7]: -0.241
- glycan array binding signal (z-score) [8]: -0.251
- glycan array binding signal (z-score) [9]: -0.238
- glycan array binding signal (z-score) [10]: -0.527
- glycan array binding signal (z-score) [11]: -0.244
- glycan array binding signal (z-score) [12]: -0.243
- glycan array binding signal (z-score) [13]: -0.259
- glycan array binding signal (z-score) [14]: 3.54
- glycan array binding signal (z-score) [15]: -0.237
- glycan array binding signal (z-score) [16]: -0.246

Reference: the supplement of paper PMC8728848
